From PubChem BioAssay (NCATS)
“And” between values parts separate entries of the source, which are not always exact repeats. Equal values may be shown once. Results filed as inconclusive are left out. The source made the active and inactive calls. Unless noted, calls come from the whole dose curve.

Legend:
[1] = molecular target: Peroxisome proliferator-activated receptor delta (Homo sapiens) (UniProt Q03181); assay: qHTS assay for small molecule agonists of peroxisome proliferator-activated receptor delta signaling (AID 588534);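 note: 0% = DMSO basal wells and 100% = positive control agonist at 10 µM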
Sequence of Peroxisome proliferator-activated receptor delta (Homo sapiens) (Q03181 whole entry, looked up): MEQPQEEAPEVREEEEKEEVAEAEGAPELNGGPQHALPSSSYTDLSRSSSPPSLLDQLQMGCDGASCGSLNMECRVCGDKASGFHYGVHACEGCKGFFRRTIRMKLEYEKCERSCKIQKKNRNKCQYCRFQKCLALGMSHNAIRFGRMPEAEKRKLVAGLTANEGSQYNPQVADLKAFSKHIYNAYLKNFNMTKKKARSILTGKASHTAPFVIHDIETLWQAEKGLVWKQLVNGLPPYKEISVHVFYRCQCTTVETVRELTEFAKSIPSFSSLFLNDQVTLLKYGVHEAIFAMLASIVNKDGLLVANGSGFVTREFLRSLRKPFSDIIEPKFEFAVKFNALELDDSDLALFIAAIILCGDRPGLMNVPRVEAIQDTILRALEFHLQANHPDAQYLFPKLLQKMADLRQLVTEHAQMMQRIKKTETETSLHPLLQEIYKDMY
In short: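 Agonist-mode qHTS; reporter cells, 5 hrs 37 C pre-incubation; compound titration, 18 hrs 37 C; CCF4 dye, 2 hrs RT; fluorescence read. EC50/efficacy via Hill fit.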

[2] = molecular target: Vitamin D3 receptor (Homo sapiens) (UniProt P11473); assay: qHTS assay for small molecule agonists of vitamin D receptor signaling (AID 588543);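 note: 0% = DMSO basal and 100% = reference agonist control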
Sequence of Vitamin D3 receptor (Homo sapiens) (P11473 whole entry, looked up): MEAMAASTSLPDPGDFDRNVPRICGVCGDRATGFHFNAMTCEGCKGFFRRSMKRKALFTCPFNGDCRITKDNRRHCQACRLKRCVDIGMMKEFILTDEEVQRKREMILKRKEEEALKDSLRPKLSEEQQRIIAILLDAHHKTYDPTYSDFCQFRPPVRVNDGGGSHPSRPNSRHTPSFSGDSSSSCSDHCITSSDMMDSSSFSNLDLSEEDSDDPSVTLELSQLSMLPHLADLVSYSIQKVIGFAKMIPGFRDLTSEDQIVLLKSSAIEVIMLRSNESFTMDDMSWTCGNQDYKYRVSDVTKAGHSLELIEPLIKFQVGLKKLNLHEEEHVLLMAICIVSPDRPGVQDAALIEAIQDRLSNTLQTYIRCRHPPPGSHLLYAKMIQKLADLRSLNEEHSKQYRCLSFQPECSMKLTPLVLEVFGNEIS
In short: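 qHTS in agonist mode: compound titrations stimulate a VDR-driven β-lactamase reporter in HEK293T cells over 16 h at 37 °C. Response normalized to 50 nM 1α,25-dihydroxyvitamin D3 = 100%, DMSO = 0%; Hill fitting gives EC50 and maximal response.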

[3] = qHTS assay for small molecule antagonists of retinoid X receptor alpha signaling (AID 588546; active = well fitted inhibition curve with a large enough effect in the signal ratio, with a control signal flat, not every such curve was filed as active; the % refers to the signal ratio; note: potency is the fitted concentration of half-maximal effect); details: HEK293T RXRa-UAS-bla, beta-lactamase ratio, antagonist mode; measured here: W530 green channel, cytotoxicity proxy
In short: (§1)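 Beta-lactamase reporter inhibition, read as CCF4 fluorescence ratio (ex 405, em 460/530 nm) after 2 h at RT. HEK293T UAS-bla cells, 2500/well, were stimulated with 9-cis-RA at 500 or 100 nM final alongside test compound for 18 h at 37 C.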

[4] = molecular target: Retinoic acid receptor RXR-alpha (Homo sapiens) (UniProt P19793); assay: as above; details: HEK293T RXRa-UAS-bla, beta-lactamase ratio, antagonist mode
Sequence of Retinoic acid receptor RXR-alpha (Homo sapiens) (P19793 whole entry, looked up): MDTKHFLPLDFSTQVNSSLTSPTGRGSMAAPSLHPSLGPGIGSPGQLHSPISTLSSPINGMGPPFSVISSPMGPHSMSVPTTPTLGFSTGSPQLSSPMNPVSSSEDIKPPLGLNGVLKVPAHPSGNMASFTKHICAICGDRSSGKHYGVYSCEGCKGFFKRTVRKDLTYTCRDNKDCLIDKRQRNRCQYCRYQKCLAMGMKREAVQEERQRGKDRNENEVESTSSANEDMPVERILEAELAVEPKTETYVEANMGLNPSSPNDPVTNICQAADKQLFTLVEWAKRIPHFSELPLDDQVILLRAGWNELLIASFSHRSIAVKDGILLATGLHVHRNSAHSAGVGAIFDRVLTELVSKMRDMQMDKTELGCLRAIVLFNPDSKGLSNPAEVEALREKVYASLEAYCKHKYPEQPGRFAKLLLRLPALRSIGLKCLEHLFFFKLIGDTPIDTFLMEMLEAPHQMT
In short: as §1

[5] = qHTS assay for small molecule activators of the p53 signaling pathway (AID 651743; active = well fitted activation curve with a large enough effect in the signal ratio, not every such curve was filed as active; the % refers to the signal ratio; note: potency is the fitted concentration of half-maximal effect; for activation: series mostly up to about 92 µM; % of control where 0% means no effect); details: HCT-116 p53RE-bla, beta-lactamase FRET ratio, 16 h; activation: stronger effect = higher value
In short: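 After 16 hours compound treatment at 37 C, HCT-116 cells stably expressing p53RE-driven beta-lactamase were loaded with LiveBLAzer B/G FRET substrate for 2 hours at room temperature. Fluorescence intensity served as the p53 activation read-out.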

[6] = qHTS assay for environmental chemicals that activate the Aryl hydrocarbon Receptor (AhR) signaling pathway (AID 651777; active = well fitted curve in the direction sought with a large enough effect; an effect the other way counts as inactive or inconclusive; note: % of control where 0% means no effect; nearly all actives have a fitted effect of over 15% in size); details: 1A2-DRE human hepatoma cells, luciferase, 24 h; activation: stronger effect = higher value
In short: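 Luminescence read-out: One-Glo added for 30 min at RT after 24 hr compound treatment (37 C, 5% CO2) of human hepatoma cells expressing a DRE/CYP1A2 promoter–luciferase reporter; increased signal indicates AhR activation.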

[7] = molecular target: Peroxisome proliferator-activated receptor alpha (Homo sapiens) (UniProt Q07869); assay: qHTS assay for small molecule agonists of the peroxisome proliferator-activated receptor alpha (PPARalpha) signaling pathway (AID 651778; active = well fitted curve in the direction sought with a large enough effect; an effect the other way counts as inactive or inconclusive; note: % of control where 0% means no effect); details: PathHunter PPARalpha complementation, chemiluminescence, 6 h; max response: stronger effect = higher value
Sequence of Peroxisome proliferator-activated receptor alpha (Homo sapiens) (Q07869 whole entry, looked up): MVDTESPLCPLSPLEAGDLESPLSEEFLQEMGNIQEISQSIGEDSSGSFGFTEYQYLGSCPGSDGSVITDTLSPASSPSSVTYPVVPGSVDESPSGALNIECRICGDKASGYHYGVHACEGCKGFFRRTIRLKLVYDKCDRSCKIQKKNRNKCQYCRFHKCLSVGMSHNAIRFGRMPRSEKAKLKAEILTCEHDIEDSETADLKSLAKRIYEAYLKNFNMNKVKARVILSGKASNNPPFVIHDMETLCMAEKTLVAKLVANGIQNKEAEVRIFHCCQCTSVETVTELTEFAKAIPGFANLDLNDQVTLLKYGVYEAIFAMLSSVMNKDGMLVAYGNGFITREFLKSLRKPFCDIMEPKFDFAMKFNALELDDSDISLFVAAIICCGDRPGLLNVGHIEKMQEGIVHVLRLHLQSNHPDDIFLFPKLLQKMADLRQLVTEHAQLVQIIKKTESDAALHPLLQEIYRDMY
In short: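 Chemiluminescence from complemented enzyme reported PPARalpha activation in cells after 6 hr of compound treatment at 37 C. The detection reagent was incubated for 60 min at room temperature, and compounds were scored as agonists.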

[8] = qHTS assay for small molecule agonists of the antioxidant response element (ARE) signaling pathway measured by Nrf2-dependant transcriptional activity (AID 720636; active = well fitted curve in the direction sought with a large enough effect in the repeat runs; an effect the other way counts as inactive or inconclusive;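 note: HepG2 cells with an ARE-driven luciferase reporter; % of control where 0% means no effect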)
In short: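 HepG2 ARE-luc reporter line, 1% dialyzed FBS; 6 hr attachment at 37 C, compound pinned in, 16 hr at 37 C/5% CO2; ONE-Glo, 30 min RT, luminescence read.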

[9] = qHTS assay for small molecule agonists of the antioxidant response element (ARE) signaling pathway measured by Nrf2-dependant transcriptional activity - cell viability counter screen (AID 720653; active = well fitted curve in the direction sought with a large enough effect in the repeat runs; an effect the other way counts as inactive or inconclusive; note: % is set by controls: 0 for no effect and ±100 for the full control effect); details: ARE-bla HepG2 viability, CellTiter-Glo ATP luminescence, 16 h; max response: stronger effect = lower value
In short: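 Cytotoxicity counter screen: intracellular ATP quantified by CellTiter-Glo luminescence in the same ARE-bla HepG2 plates, after 16 h compound exposure and a 2 h beta-lactamase substrate step.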

[10] = qHTS assay for cell viability of HEK293 cells (AID 743288; active = well fitted curve in the direction sought with a large enough effect; an effect the other way counts as inactive or inconclusive; note: % is set by controls: 0 for no effect and ±100 for the full control effect; nearly all actives have a fitted effect of over 50% in size); details: ATP luminescence (CellTiter-Glo), 18 h; max response: stronger effect = lower value
In short: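 Quantitative high-throughput screen: compounds were pinned onto parental HEK293 cells (2,000 per well) after a minimum 5 h settling at 37 C, incubated 18 h at 37 C, and intracellular ATP measured by luciferase luminescence.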

[11] = molecular target: Glucocorticoid receptor (Homo sapiens) (UniProt P04150); assay: qHTS assay for small molecule agonists of glucocorticoid receptor signaling (AID 588532; active = well fitted curve in the direction sought with a large enough effect in the signal ratio, with a control signal flat; the % refers to the signal ratio;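 note: 100% = dexamethasone at 0.1 µM and 0% = DMSO only wells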); details: HeLa MMTV-bla, beta-lactamase ratio, agonist, 18 h; activation: stronger effect = higher value, percent of dexamethasone control, DMSO zero
Sequence of Glucocorticoid receptor (Homo sapiens) (P04150 whole entry, looked up): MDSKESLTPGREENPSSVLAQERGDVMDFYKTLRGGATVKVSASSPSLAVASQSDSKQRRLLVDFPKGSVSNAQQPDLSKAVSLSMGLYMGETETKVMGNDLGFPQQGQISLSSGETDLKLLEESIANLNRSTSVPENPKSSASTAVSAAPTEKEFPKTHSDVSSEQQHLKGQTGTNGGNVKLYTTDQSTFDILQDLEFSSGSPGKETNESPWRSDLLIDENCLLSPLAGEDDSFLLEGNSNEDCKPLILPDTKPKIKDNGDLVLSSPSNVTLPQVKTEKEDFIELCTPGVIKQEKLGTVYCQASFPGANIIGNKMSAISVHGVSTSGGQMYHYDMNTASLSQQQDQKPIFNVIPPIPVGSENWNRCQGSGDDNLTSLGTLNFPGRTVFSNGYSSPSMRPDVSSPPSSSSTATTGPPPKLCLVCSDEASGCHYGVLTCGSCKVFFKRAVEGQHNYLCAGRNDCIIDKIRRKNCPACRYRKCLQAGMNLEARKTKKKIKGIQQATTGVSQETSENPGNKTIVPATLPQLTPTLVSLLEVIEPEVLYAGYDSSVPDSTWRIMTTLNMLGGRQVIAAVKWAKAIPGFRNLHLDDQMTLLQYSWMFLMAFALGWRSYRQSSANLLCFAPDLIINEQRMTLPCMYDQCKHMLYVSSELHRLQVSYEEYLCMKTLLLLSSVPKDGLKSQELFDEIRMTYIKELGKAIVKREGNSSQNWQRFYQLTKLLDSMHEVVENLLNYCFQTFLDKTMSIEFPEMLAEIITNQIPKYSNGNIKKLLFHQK
In short: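 Using MMTV-bla HeLa cells in medium with 1% stripped FBS and 25 mM HEPES, compounds were titrated and incubated overnight-length (18 h). Beta-lactamase cleavage of CCF4 was quantified by dual-emission fluorescence.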

[12] = molecular target: Vitamin D3 receptor (Homo sapiens) (UniProt P11473); assay: qHTS assay for small molecule antagonists of vitamin D receptor signaling (AID 588541);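 note: receptor activated by calcitriol during compound treatment; series mostly up to about 77 µM; % is set by controls: 0 for no effect and ±100 for the full control effect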
In short: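 Antagonist-mode beta-lactamase reporter assay: HEK293T VDR-UAS-bla cells were exposed to titrated compound alongside 1-alpha,25-dihydroxyvitamin D3 at 3 nM final for 16 h. Values were normalized to the 50 nM agonist control and DMSO basal, with IC50 and efficacy from Hill equation fits.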

[13] = molecular target: Retinoic acid receptor RXR-alpha (Homo sapiens) (UniProt P19793); assay: qHTS assay for small molecule agonists of retinoid X receptor alpha signaling (AID 588544);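 note: 0% = DMSO basal wells and 100% = reference agonist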
[14] = molecular target: Thyroid hormone receptor beta (Homo sapiens) (UniProt P10828); assay: qHTS assay for small molecule agonists of thyroid hormone receptor beta signaling (AID 588545);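 note: 0% = DMSO only and 100% = 10 nM T3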
Sequence of Thyroid hormone receptor beta (Homo sapiens) (P10828 whole entry, looked up): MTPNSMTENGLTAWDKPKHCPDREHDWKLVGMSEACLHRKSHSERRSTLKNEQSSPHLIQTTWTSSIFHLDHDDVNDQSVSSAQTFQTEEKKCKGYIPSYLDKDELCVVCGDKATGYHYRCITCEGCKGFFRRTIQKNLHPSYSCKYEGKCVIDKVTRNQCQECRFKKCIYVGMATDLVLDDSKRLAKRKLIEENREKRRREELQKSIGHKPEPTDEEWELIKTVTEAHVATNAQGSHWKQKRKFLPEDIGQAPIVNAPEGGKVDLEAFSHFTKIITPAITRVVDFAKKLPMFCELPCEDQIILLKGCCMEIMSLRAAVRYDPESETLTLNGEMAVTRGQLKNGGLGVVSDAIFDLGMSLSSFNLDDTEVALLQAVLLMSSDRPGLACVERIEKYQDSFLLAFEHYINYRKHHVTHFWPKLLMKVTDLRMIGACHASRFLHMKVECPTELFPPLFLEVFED
In short: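 Efficacy and EC50 values derive from Hill fits of qHTS titration data, normalized to 10 nM T3 and DMSO-only wells. HEK 293 reporter cells were stimulated for 18 hrs at 37 C, with beta-lactamase activity measured by CCF4 fluorescence.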

[15] = molecular target: Thyroid hormone receptor beta (Homo sapiens) (UniProt P10828); assay: qHTS assay for small molecule antagonists of thyroid hormone receptor beta signaling (AID 588547; active = well fitted inhibition curve with a large enough effect in the signal ratio, with a control signal flat, not every such curve was filed as active; the % refers to the signal ratio;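 note: cells stimulated with 0.4 nM T3 agonist during compound exposure; series mostly up to about 77 µM; % is set by controls: 0 for no effect and ±100 for the full control effect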); details: TR-UAS-bla HEK293, beta-lactamase ratio, antagonist mode, 18 h
In short: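 Inhibition of T3-driven (0.4nM final) beta-lactamase reporter activity was measured over 0.59 nM to 92 uM compound after 18 h at 37 C. The cells were GripTite HEK293 TR-UAS-bla in charcoal/dextran-stripped serum, with CCF4 ratio read-out and IC50 from Hill fits.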

[16] = qHTS assay for small molecule activators of the nuclear factor-kappa B (NF-kB) signaling pathway (AID 651749; active = well fitted activation curve with a large enough effect in the signal ratio; the % refers to the signal ratio; note: series mostly up to about 77 µM; % of control where 0% means no effect); details: NF-kB-bla ME-180 cells, beta-lactamase FRET ratio, 16 h; activation: stronger effect = higher value
In short: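 Activation measured after 16 hr compound treatment at 37C, 5% CO2, of 2,000 ME-180 cells/well stably expressing an NF-kB response element–driven beta-lactamase reporter, via FRET-disruption fluorescence.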

[17] = molecular target: Nuclear receptor subfamily 1 group I member 2 (Rattus norvegicus) (UniProt Q9R1A7); assay: qHTS assay for small molecule activators of the rat pregnane X receptor (rPXR) signaling pathway (AID 651751; call rule not given here; note: 0% is about no effect); details: rPXR reporter cells, luciferase (One-Glo), 24 h
Sequence of Nuclear receptor subfamily 1 group I member 2 (Rattus norvegicus) (Q9R1A7 whole entry, looked up): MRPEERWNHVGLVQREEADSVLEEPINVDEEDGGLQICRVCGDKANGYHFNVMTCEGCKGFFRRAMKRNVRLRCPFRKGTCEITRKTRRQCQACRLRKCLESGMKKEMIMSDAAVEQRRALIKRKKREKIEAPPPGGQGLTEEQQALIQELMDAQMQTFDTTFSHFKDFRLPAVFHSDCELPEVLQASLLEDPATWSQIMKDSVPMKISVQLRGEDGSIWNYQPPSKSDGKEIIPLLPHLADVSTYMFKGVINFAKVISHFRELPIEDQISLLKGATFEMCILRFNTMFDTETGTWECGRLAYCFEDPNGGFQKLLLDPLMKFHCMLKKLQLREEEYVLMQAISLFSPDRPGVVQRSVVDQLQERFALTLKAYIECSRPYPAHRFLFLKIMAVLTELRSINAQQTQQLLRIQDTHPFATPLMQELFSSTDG

[18] = molecular target: Glucocorticoid receptor (Homo sapiens) (UniProt P04150); assay: qHTS assay for small molecule antagonists of glucocorticoid receptor signaling (AID 588533; active = well fitted inhibition curve with a large enough effect in the signal ratio, with a control signal flat, not every such curve was filed as active; the % refers to the signal ratio;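 note: cells stimulated with 2 nM dexamethasone as agonist; % is set by controls: 0 for no effect and ±100 for the full control effect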)
In short: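 Antagonist-mode qHTS: compound titrations added to GRE-bla HeLa cells, then dexamethasone 2 nM final; 18 h, 37 C. CCF4 FRET fluorescence normalized to dexamethasone and DMSO; IC50 from Hill fit.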

[19] = qHTS assay for cell viability of the p53RE-bla HCT-116 cell line (AID 743292; active = well fitted curve in the direction sought with a large enough effect; an effect the other way counts as inactive or inconclusive; note: % is set by controls: 0 for no effect and ±100 for the full control effect; nearly all actives have a fitted effect of over 55% in size)
In short: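 Luminescent ATP quantitation (CellTiter-Glo) served as the viability read-out; reagent was added after 16 h compound exposure at 37 C and read after 30 min at room temperature. Cells: p53RE-bla HCT-116, 4,000 per well.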

[20] = qHTS assay for small molecule antagonists of peroxisome proliferator-activated receptor delta signaling (AID 588535); details: HEK293T PPARd-UAS-bla, beta-lactamase FRET ratio, 18 h; 460 nm channel;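 note: cells co-treated with a PPAR-delta agonist as stimulator during compound exposure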
In short: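 Titrations were run on PPAR-delta-UAS-bla HEK293T cells in charcoal/dextran-stripped serum, incubated 18 h at 37 C. CCF4 fluorescence (460/530 nm) after 2 h RT; Hill equation yields IC50 and maximal response.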

CC1(c2ccc(Oc3ccccc3)cc2)OC(=O)N(Nc2ccccc2)C1=O (stereo not given)
inactive: outcome [1] | outcome [2] | activation [6] 4.76% | max response [7] 11.6% | Potency [8] | max response [9] -28.5% | max response [10] -20.8%
19.6%: max response [3]
active: Potency [4] 31.6 µM | Potency [5] 5.01 µM

CCC[CH2][Sn]([CH2]CCC)([O]C(C)=O)[O]C(C)=O
2.17%: max response [3]
active: Potency [4] 22.4 µM
inactive: activation [11] -12.8% | outcome [1] | Potency [12] | outcome [2] | Potency [13] | Potency [14] | activity change % (negative = inhibition) [15] -21.2% | activation [5] 4.26% | activation [16] 0.746% | activation [6] -0.036% | max response [7] -2.27% | max response [9] -3.33% | max response [17] -0.354%

COP(=S)(OC)Oc1ccc([N+](=O)[O-])c(C)c1
inactive: activation [11] -13.6% | Potency [18] | outcome [1] | Potency [12] | outcome [2] | Potency [13] | Potency [14] | max response [4] -30.1% | activity change % (negative = inhibition) [15] 7.88% | max response [7] -4.6% | Potency [8] | max response [9] -3.17% | max response [10] -7.08% | Potency [19] | max response [17] -1.75%
-7.02%: max response [3]

CNC(=S)S
inactive: activation [11] -6.24% | Potency [18] | outcome [1] | Potency [12] | outcome [2] | Potency [13] | max response [4] -13.7% | activation [5] -4.42% | activation [16] -2.14% | activation [6] 0.794% | max response [7] -2.07% | Potency [8] | max response [9] -4.46% | max response [10] -18% | Potency [19] | max response [17] 0.745%
-6.57%: max response [20]
-10.7%: max response [3]

CC(C)CCCCCCOC(=O)c1ccccc1C(=O)OCCCCCCC(C)C
inactive: activation [11] 9.1% | Potency [18] | outcome [1] | Potency [12] | outcome [2] | Potency [13] | activity change % (negative = inhibition) [15] -2.48% | activation [5] 0.433% | activation [16] 2.38% | max response [7] -1.61% | max response [9] 0.428% | max response [10] -8.54% | Potency [19] | max response [17] 5.38%
-6.95%: max response [20]
-8.76%: max response [3]

COC(=O)NS(=O)(=O)c1ccc(N)cc1
-5.88%: max response [20]
inactive: activation [11] -1.43% and 1.04% | Potency [18] | outcome [1] | Potency [12] | outcome [2] | Potency [13] | Potency [14] | max response [4] -10.8% and -3.57% | activity change % (negative = inhibition) [15] -3.22% and 3.54% | activation [5] -7.42% and -0.724% | activation [16] -0.373% and -0.594% | activation [6] -0.0088% and 0.402% | max response [7] 0.635% and -1.36% | Potency [8] | max response [9] 9.3% and -4.17% | max response [10] 0.196% and -9.27% | Potency [19] | max response [17] 2.14% and -3.25%
6.39% and -8.17%: max response [3]
